# Reference: PubChem BioAssay AID720518 (National Center for Advancing Translational Sciences (NCATS), 2013)
# Results filed as inconclusive are left out. Entries that show only a call come without a potency. Active and inactive are the calls of the source. The call rests on the fitted dose curve.
# Assay: qHTS for Inhibitors of Cell Surface uPA Generation: Wild-type Protective Antigen (WT-PrAg) Counterscreen for Cherry-picked Compounds
# Details: cells, WT protective antigen toxicity counterscreen; series mostly up to 115 µM
# Potency means the concentration at half of the fitted maximal effect.
row,SMILES,Potency
1,Nc1nc2ccc(Br)cc2o1,inactive
2,Cc1ccc(S(=O)(=O)N2CCOCC2)cc1NC(=O)CSc1nc(N)cc(N)n1,inactive
3,O=C(CCS(=O)(=O)c1ccc2c(c1)NC(=O)CS2)NCCc1ccc(Cl)cc1,inactive
4,COc1ccc(C(=O)NCC(=O)N/N=C/c2c(C)[nH]c3ccccc23)cc1,inactive
5,COc1ccc(OC)c(NC(=O)C2CC2c2ccccc2)c1 (configuration not stated),inactive
6,COc1ccc2c(ccn2S(=O)(=O)c2ccccc2)c1,inactive
7,CC(C)OC(=O)c1ccc(N2CCN(c3ccccc3F)CC2)nc1,inactive
8,CC(=O)c1ccc(NC(=O)Nc2ccc(Br)cc2C)cc1,inactive
9,COc1ccc(N2CCN(C3CCN(S(=O)(=O)c4ccc(F)cc4)CC3)CC2)cc1,inactive
10,CCc1ccccc1NC(=O)CN(C)C(=O)CSc1nnc(Nc2cccc(C)c2C)s1,inactive
11,COC(=O)CCSCC(=O)N1N=C(c2ccc(OC)cc2)CC1c1cccc(OC)c1OC (configuration not stated),inactive
12,C=CS(=O)(=O)c1ccc(Oc2ccc(S(=O)(=O)C=C)cc2)cc1,65.6 µM (active)
13,COc1cccc2c1Oc1ncccc1N(C(=O)CCC(=O)NCc1ccc(C)cc1)C2,inactive
14,CCOc1cc(S(=O)(=O)NC2CC(C)(C)NC(C)(C)C2)ccc1Cl,inactive
15,COc1ccc(-c2cc(-c3ccccc3)nc3ncnn23)cc1,inactive
16,CCSC1=NCCN1S(=O)(=O)c1ccc(Cl)cc1,inactive
17,Cc1ccc2c(c1)N(CC(=O)NCCCc1ccccc1)C(=O)c1cccnc1O2,inactive
18,COCCNS(=O)(=O)c1cc(OC)c(C)cc1C,inactive
19,Cc1[nH]c2ccc(C(=O)OC(C)C(=O)NC3CCCCC3C)cc2c1C (configuration not stated),inactive
20,N#C/C(N=Nc1ccccc1O)=N\Nc1ccccc1O,inactive
21,CCCOC(=O)CSC1=C(C#N)C(c2ccccc2Cl)CC(=O)N1 (configuration not stated),inactive
22,COc1ccc(NC(=O)CC(C)CC(=O)NCc2ccccc2)c(OC)c1 (configuration not stated),inactive
